“And” between values parts separate entries of the source, which are not always exact repeats. Equal values may be shown once. Values without a mark were called inactive. Results filed as inconclusive are left out. The source made the active and inactive calls. Unless noted, calls come from the whole dose curve.

In one assay the target is Alpha-galactosidase A (Homo sapiens) (UniProt P06280). Put plainly: Counterscreen for Glucocerebrosidase Inhibitors: qHTS Assay for Human alpha-Galactosidase at pH 4.5 (AID 992; active = well fitted curve in the direction sought with a large enough effect; an effect the other way counts as inactive or inconclusive; note: 0% is about no effect). The settings on record: purified enzyme, fluorogenic substrate; series mostly up to 76.9 µM; activity change, negative = inhibition: at the top concentration. A digest of the protocol: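 Fluorogenic 4-MU alpha-D-galactoside (80 uM) hydrolysis, 2 nM enzyme, pH 4.5 citrate buffer + 0.005% Tween-20; 20 min RT; NaOH/glycine pH 10 stop; Ex365/Em440. Compounds titrated 0.7 nM–77 uM; Hill-equation AC50.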
Alpha-galactosidase A (Homo sapiens), sequence (P06280 whole entry, looked up): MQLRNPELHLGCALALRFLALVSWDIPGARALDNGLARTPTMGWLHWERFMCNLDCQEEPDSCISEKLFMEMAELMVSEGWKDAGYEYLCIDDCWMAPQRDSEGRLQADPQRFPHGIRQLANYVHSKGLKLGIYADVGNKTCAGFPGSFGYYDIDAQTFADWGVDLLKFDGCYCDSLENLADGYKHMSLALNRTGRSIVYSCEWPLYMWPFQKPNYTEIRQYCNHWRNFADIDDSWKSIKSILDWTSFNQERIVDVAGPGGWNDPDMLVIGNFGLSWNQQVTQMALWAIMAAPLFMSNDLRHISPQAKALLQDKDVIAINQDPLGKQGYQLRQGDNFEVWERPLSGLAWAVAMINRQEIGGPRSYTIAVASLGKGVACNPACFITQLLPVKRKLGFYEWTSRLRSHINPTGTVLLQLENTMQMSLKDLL
(In general: Counterscreens check selectivity or assay interference.)
Consider `CNCCC=C1c2ccccc2CCc2ccccc21`, for which the “activity change, negative = inhibition” value was -2.79%.
For the compound `CC(C)NC[C@@H](O)COc1cccc2ccccc12`, the compound was called inactive.
Take `C[N+]1(CCCCC[N+]2(C)CCCC2)CCCC1`: the “activity change, negative = inhibition” value is -0.303%.

The next assay concerns the target alpha-glucosidase (Oryza sativa, rice) (UniProt Q653V4). Put plainly: Counterscreen for Glucocerebrosidase Inhibitors: qHTS Assay for Rice alpha-Glucosidase at pH 5.0 (AID 997; active = well fitted curve in the direction sought with a large enough effect; an effect the other way counts as inactive or inconclusive;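 note: 0% = full activity with enzyme and -100% = basal without enzyme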). The conditions noted are these: rice alpha-glucosidase enzyme activity; series mostly up to 76.9 µM; activity change, negative = inhibition: at the top concentration. A digest of the protocol:
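Endpoint fluorogenic assay at pH 5.0: compounds (0.7 nM to 77 uM) titrated against 4 nM rice enzyme and 400 uM 4-MU-alpha-glucoside for 20 min at room temperature; NaOH/glycine stop, read ex 365/em 440 nm, Hill-fitted AC50.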
Consider `CNCCC=C1c2ccccc2CCc2ccccc21`, for which the “activity change, negative = inhibition” value is -2%.
As to `CC(C)NC[C@@H](O)COc1cccc2ccccc12`, the result was inactive.
On to `C[N+]1(CCCCC[N+]2(C)CCCC2)CCCC1`, for which the “activity change, negative = inhibition” value is -2.26%.

Test system in another assay: not listed separately
The assay is described as follows: qHTS Assay for Lipid Storage Modulators (AID 1519). Note: % is set by controls: 0 for no effect and ±100 for the full control effect. The settings on record: Drosophila S3 cells, BODIPY lipid droplet/cell ratio, laser cytometry; at 25.7 µM (top of the series); cells loaded with oleic acid. A digest of the protocol: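 Cells seeded at 5,000 per well were treated with compounds over a concentration series and loaded with oleic acid (400 uM, as added). Lipid droplet fluorescence (488 nm excitation, 500-530 nm channel) was read by laser-scanning cytometry and normalized to 20 uM Triacsin C.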
In general terms: In qHTS, concentration-response curves come from the screen itself.
On to `CCN(CC)C(=O)N1CCN(C)CC1`, for which the activity change, negative = inhibition is -0.935%.
On to `CN(C)CCCOc1nn(Cc2ccccc2)c2ccccc12`, for which the activity change, negative = inhibition is -3.69%.
Turning to `CN(C)CC/C=C1\c2ccccc2Sc2ccc(Cl)cc21`, the activity change, negative = inhibition was -2%.
On the same count and under the same terms, to `Cc1c(N(C)CS(=O)(=O)O)c(=O)n(-c2ccccc2)n1C` belongs 0.216%; to `Nc1nc2ncc(CNc3ccc(C(=O)N[C@@H](CCC(=O)O)C(=O)O)cc3)nc2c(=O)[nH]1`, -2.19%; to `O=C(COc1ccc(Cl)cc1)N1CCN(Cc2ccc3c(c2)OCO3)CC1`, 1.24%.
As for `Cc1cc(=O)n(-c2ccccc2)n1C`, the activity change, negative = inhibition was 1.11%.
On to `CC(=O)N(O)CCCCCNC(=O)CCC(=O)N(O)CCCCCNC(=O)CCC(=O)N(O)CCCCCN`, for which the activity change, negative = inhibition was -1.65%.
Consider `COc1ccc(CCN2CCC(Nc3nc4ccccc4n3Cc3ccc(F)cc3)CC2)cc1`, for which the activity change, negative = inhibition was -7.48%.
With `CCCCOc1cc(C(=O)NCCN(CC)CC)c2ccccc2n1`, the activity change, negative = inhibition was -1.17%.
Turning to `O=C1c2ccccc2C(=O)C1c1ccccc1`, the activity change, negative = inhibition was -0.708%.
On to `CN1CCC(=C2c3ccccc3Sc3ccccc32)CC1`, for which the activity change, negative = inhibition was -2.77%.
In the case of `CCN(CCCc1ccccc1)CCCc1ccccc1`, the activity change, negative = inhibition was -2.55%.
For `CCOC(=O)n1ccn(C)c1=S`, the activity change, negative = inhibition is -1.84%.
Same read-out and setting: under `CN1CCN(C(c2ccccc2)c2ccccc2)CC1` stands -2.7%.
For `CC(C)N=C(N)/N=C(\N)Nc1ccc(Cl)cc1`, the activity change, negative = inhibition is -2.29%.
With `CNCCC=C1c2ccccc2CCc2ccccc21`, the activity change, negative = inhibition was -2%.
As for `CC(O)(P(=O)(O)O)P(=O)(O)O`, the activity change, negative = inhibition was 2.54%.
As for `CC(C)NC[C@@H](O)COc1cccc2ccccc12`, the activity change, negative = inhibition is -1.02% and 0.265% and -0.0202%.
For `C=C(CC)C(=O)c1ccc(OCC(=O)O)c(Cl)c1Cl`, the activity change, negative = inhibition was -7.65%.
Same read-out and setting: to `C[N+]1(CCCCC[N+]2(C)CCCC2)CCCC1` belongs -1.41%; to `OC(CCN1CCCCC1)(c1ccccc1)c1ccccc1`, -4.82%; to `O=C(CCCN1CCC(O)(c2ccc(Br)cc2)CC1)c1ccc(F)cc1`, -4.42%.

These data come from PubChem BioAssay (NCATS).
